Experimental data from publication PMC11006913.
Changes are numbered by the printed parent chain.

Legend:
Assay in all cases: PBM; 200 nM protein, PBS
Settings in all cases: dsDNA, one strand shown
VENTX [1] = target: T1, VENTX (Homo sapiens, UniProt O95231 78-163, R121Q)
T1 sequence: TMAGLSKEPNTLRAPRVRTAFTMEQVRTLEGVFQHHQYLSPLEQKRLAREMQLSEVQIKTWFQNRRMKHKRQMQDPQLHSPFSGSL

VENTX [2] = target: T2, VENTX (Homo sapiens, UniProt O95231 78-163)
T2 sequence: T1 sequence with Q44R

HOXA4 = HOXA4 (Homo sapiens, UniProt Q00056 201-287)
Chain of HOXA4 (Q00056 201-287): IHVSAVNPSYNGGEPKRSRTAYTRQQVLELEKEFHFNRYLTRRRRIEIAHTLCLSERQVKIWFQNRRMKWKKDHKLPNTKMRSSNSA

VENTX [3] = target: T3, VENTX (Homo sapiens, UniProt O95231 78-163, Y115F)
T3 sequence: T1 sequence with Y38F, Q44R

PAX4 = target: T4, PAX4 (Homo sapiens, UniProt O43316 9-242)
T4 sequence: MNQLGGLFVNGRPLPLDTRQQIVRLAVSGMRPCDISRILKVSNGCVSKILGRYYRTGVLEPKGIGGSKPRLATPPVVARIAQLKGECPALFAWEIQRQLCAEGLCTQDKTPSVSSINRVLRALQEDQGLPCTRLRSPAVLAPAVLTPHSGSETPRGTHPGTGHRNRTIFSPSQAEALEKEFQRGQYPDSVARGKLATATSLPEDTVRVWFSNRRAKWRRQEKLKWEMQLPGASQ

HOXC9 [4] = target: HOXC9 (Homo sapiens, UniProt P31274 178-260)
Chain of HOXC9 (Homo sapiens, UniProt P31274 178-260) (P31274 178-260): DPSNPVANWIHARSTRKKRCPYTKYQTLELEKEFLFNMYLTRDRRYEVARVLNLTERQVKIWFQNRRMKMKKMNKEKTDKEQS

HOXC9 [5] = target: HOXC9 (Homo sapiens, UniProt P31274 178-260, R193K)
Chain of HOXC9 (Homo sapiens, UniProt P31274 178-260, R193K) (P31274 178-260 R193K): as the sequence (P31274 178-260) above, with R16K counted along it

HOXC9 [6] = target: HOXC9 (Homo sapiens, UniProt P31274 178-260, R222W)
Chain of HOXC9 (Homo sapiens, UniProt P31274 178-260, R222W) (P31274 178-260 R222W): as the sequence (P31274 178-260) above, with R45W counted along it

HOXB9 [7] = target: HOXB9 (Homo sapiens, UniProt P17482 171-250, T197M)
Chain of HOXB9 (Homo sapiens, UniProt P17482 171-250, T197M) (P17482 171-250 T197M): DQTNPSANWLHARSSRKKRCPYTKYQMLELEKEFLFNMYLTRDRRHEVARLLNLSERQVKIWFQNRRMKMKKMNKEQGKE

HOXC9 [8] = target: HOXC9 (Homo sapiens, UniProt P31274 178-260, K195R)
Chain of HOXC9 (Homo sapiens, UniProt P31274 178-260, K195R) (P31274 178-260 K195R): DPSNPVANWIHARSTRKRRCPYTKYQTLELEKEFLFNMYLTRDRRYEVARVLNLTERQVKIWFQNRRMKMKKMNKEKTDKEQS

HOXA7 [9] = target: HOXA7 (Homo sapiens, UniProt P31268 116-202)
Chain of HOXA7 (Homo sapiens, UniProt P31268 116-202) (P31268 116-202): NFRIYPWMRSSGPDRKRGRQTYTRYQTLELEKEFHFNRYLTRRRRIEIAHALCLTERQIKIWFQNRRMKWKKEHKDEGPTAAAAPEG

HOXB6 [10] = target: HOXB6 (Homo sapiens, UniProt P17509 132-218, K202E)
Chain of HOXB6 (Homo sapiens, UniProt P17509 132-218, K202E) (P17509 132-218 K202E): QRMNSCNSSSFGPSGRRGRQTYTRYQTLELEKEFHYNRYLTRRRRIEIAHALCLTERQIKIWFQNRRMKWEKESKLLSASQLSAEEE

HOXB9 [11] = target: HOXB9 (Homo sapiens, UniProt P17482 171-250)
Chain of HOXB9 (Homo sapiens, UniProt P17482 171-250) (P17482 171-250): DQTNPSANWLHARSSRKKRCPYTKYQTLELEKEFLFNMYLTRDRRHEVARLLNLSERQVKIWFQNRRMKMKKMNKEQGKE

HOXC10 [12] = target: HOXC10 (Homo sapiens, UniProt Q9NYD6 254-340, K271E)
Chain of HOXC10 (Homo sapiens, UniProt Q9NYD6 254-340, K271E) (Q9NYD6 254-340 K271E): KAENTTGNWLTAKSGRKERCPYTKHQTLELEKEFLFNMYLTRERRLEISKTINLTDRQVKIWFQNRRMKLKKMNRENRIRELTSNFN

HOXB9 [13] = target: HOXB9 (Homo sapiens, UniProt P17482 171-250, R186Q)
Chain of HOXB9 (Homo sapiens, UniProt P17482 171-250, R186Q) (P17482 171-250 R186Q): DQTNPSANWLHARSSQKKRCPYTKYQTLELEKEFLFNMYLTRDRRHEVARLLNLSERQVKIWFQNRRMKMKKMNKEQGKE

HOXA7 [14] = target: HOXA7 (Homo sapiens, UniProt P31268 116-202, W177C)
Chain of HOXA7 (Homo sapiens, UniProt P31268 116-202, W177C) (P31268 116-202 W177C): as the sequence (P31268 116-202) above, with W62C counted along it

HOXB6 [15] = target: HOXB6 (Homo sapiens, UniProt P17509 132-218)
Chain of HOXB6 (Homo sapiens, UniProt P17509 132-218) (P17509 132-218): as the sequence (P17509 132-218 K202E) above, with E71K counted along it

HOXC10 [16] = target: HOXC10 (Homo sapiens, UniProt Q9NYD6 254-340)
Chain of HOXC10 (Homo sapiens, UniProt Q9NYD6 254-340) (Q9NYD6 254-340): as the sequence (Q9NYD6 254-340 K271E) above, with E18K counted along it

HOXD13 [17] = target: HOXD13 (Homo sapiens, UniProt P35453 263-343, T313R)
Chain of HOXD13 (Homo sapiens, UniProt P35453 263-343, T313R) (P35453 263-343 T313R): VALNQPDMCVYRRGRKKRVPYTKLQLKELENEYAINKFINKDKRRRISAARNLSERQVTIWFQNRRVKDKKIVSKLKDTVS

HOXD13 [18] = target: HOXD13 (Homo sapiens, UniProt P35453 263-343)
Chain of HOXD13 (Homo sapiens, UniProt P35453 263-343) (P35453 263-343): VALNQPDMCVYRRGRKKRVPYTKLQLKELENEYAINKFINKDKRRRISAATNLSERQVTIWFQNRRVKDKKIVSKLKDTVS

HOXD13 [19] = target: HOXD13 (Homo sapiens, UniProt P35453 263-343, T313A)
Chain of HOXD13 (Homo sapiens, UniProt P35453 263-343, T313A) (P35453 263-343 T313A): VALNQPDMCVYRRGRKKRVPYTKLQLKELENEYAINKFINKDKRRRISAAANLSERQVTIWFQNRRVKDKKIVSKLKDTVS

ALX1 [20] = target: ALX1 (Homo sapiens, UniProt Q15699 118-204, L144V)
Chain of ALX1 (Homo sapiens, UniProt Q15699 118-204, L144V) (Q15699 118-204 L144V): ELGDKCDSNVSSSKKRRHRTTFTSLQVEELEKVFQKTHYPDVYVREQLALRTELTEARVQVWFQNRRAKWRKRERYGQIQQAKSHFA

ALX1 [21] = target: ALX1 (Homo sapiens, UniProt Q15699 118-204, L144R)
Chain of ALX1 (Homo sapiens, UniProt Q15699 118-204, L144R) (Q15699 118-204 L144R): as the sequence (Q15699 118-204 L144V) above, with V27R counted along it

ALX1 [22] = target: ALX1 (Homo sapiens, UniProt Q15699 118-204)
Chain of ALX1 (Homo sapiens, UniProt Q15699 118-204) (Q15699 118-204): as the sequence (Q15699 118-204 L144V) above, with V27L counted along it

Sequence: AGTTATCC
- binding signal (VENTX [1]): 9.65 upbm affinity estimate (log intensity, higher = more binding, comparable within an allelic series)
- binding signal (VENTX [2]): 10.1 upbm affinity estimate (log intensity, higher = more binding, comparable within an allelic series)
- binding signal (HOXA4): 11.1 upbm affinity estimate (log intensity, higher = more binding, comparable within an allelic series)

Sequence: ACCGTTTA
- binding signal (VENTX [1]): 10.1 upbm affinity estimate (log intensity, higher = more binding, comparable within an allelic series)
- binding signal (VENTX [3]): 10.1 upbm affinity estimate (log intensity, higher = more binding, comparable within an allelic series)
- binding signal (PAX4): 10.4 upbm affinity estimate (log intensity, higher = more binding, comparable within an allelic series)

Sequence: ATAATCGG
- binding signal (VENTX [1]): 10.6 upbm affinity estimate (log intensity, higher = more binding, comparable within an allelic series)
- binding signal (VENTX [3]): 10.7 upbm affinity estimate (log intensity, higher = more binding, comparable within an allelic series)

Sequence: CTAACGAG
- binding signal (VENTX [1]): 10.2 upbm affinity estimate (log intensity, higher = more binding, comparable within an allelic series)
- binding signal (HOXC9 [4]): 10.9 upbm affinity estimate (log intensity, higher = more binding, comparable within an allelic series)
- binding signal (HOXC9 [5]): 10.8 upbm affinity estimate (log intensity, higher = more binding, comparable within an allelic series)
- binding signal (HOXC9 [6]): 10.1 upbm affinity estimate (log intensity, higher = more binding, comparable within an allelic series)

Sequence: GACATTAA
- binding signal (HOXB9 [7]): 10 upbm affinity estimate (log intensity, higher = more binding, comparable within an allelic series)
- binding signal (HOXC9 [8]): 12.6 upbm affinity estimate (log intensity, higher = more binding, comparable within an allelic series)
- binding signal (HOXA7 [9]): 11.2 upbm affinity estimate (log intensity, higher = more binding, comparable within an allelic series)
- binding signal (HOXB6 [10]): 10 upbm affinity estimate (log intensity, higher = more binding, comparable within an allelic series)
- binding signal (HOXB9 [11]): 11.8 upbm affinity estimate (log intensity, higher = more binding, comparable within an allelic series)
- binding signal (HOXC9 [4]): 12.6 upbm affinity estimate (log intensity, higher = more binding, comparable within an allelic series)
- binding signal (HOXC9 [5]): 12.5 upbm affinity estimate (log intensity, higher = more binding, comparable within an allelic series)
- binding signal (HOXC10 [12]): 11.9 upbm affinity estimate (log intensity, higher = more binding, comparable within an allelic series)
- binding signal (HOXB9 [13]): 11.6 upbm affinity estimate (log intensity, higher = more binding, comparable within an allelic series)
- binding signal (HOXC9 [6]): 10.9 upbm affinity estimate (log intensity, higher = more binding, comparable within an allelic series)
- binding signal (HOXA7 [14]): 8.93 upbm affinity estimate (log intensity, higher = more binding, comparable within an allelic series)
- binding signal (HOXB6 [15]): 11.7 upbm affinity estimate (log intensity, higher = more binding, comparable within an allelic series)

Sequence: ATTTATTA
- binding signal (HOXB9 [7]): 10.1 upbm affinity estimate (log intensity, higher = more binding, comparable within an allelic series)
- binding signal (HOXC9 [8]): 12.7 upbm affinity estimate (log intensity, higher = more binding, comparable within an allelic series)
- binding signal (HOXC10 [16]): 12.5 upbm affinity estimate (log intensity, higher = more binding, comparable within an allelic series)
- binding signal (HOXB6 [10]): 10 upbm affinity estimate (log intensity, higher = more binding, comparable within an allelic series)
- binding signal (HOXB9 [11]): 12 upbm affinity estimate (log intensity, higher = more binding, comparable within an allelic series)
- binding signal (HOXC9 [4]): 12.8 upbm affinity estimate (log intensity, higher = more binding, comparable within an allelic series)
- binding signal (HOXD13 [17]): 10.9 upbm affinity estimate (log intensity, higher = more binding, comparable within an allelic series)
- binding signal (HOXC9 [5]): 12.7 upbm affinity estimate (log intensity, higher = more binding, comparable within an allelic series)
- binding signal (HOXD13 [18]): 12 upbm affinity estimate (log intensity, higher = more binding, comparable within an allelic series)
- binding signal (HOXC10 [12]): 12 upbm affinity estimate (log intensity, higher = more binding, comparable within an allelic series)
- binding signal (HOXD13 [19]): 11.8 upbm affinity estimate (log intensity, higher = more binding, comparable within an allelic series)
- binding signal (HOXB9 [13]): 11.7 upbm affinity estimate (log intensity, higher = more binding, comparable within an allelic series)
- binding signal (HOXC9 [6]): 11.3 upbm affinity estimate (log intensity, higher = more binding, comparable within an allelic series)

Sequence: GGCGATTA
- binding signal (VENTX [1]): 11 upbm affinity estimate (log intensity, higher = more binding, comparable within an allelic series)
- binding signal (ALX1 [20]): 8.58 upbm affinity estimate (log intensity, higher = more binding, comparable within an allelic series)
- binding signal (ALX1 [21]): 8.54 upbm affinity estimate (log intensity, higher = more binding, comparable within an allelic series)
- binding signal (ALX1 [22]): 9.05 upbm affinity estimate (log intensity, higher = more binding, comparable within an allelic series)
